RecA splice inh = blocks M. tuberculosis RecA intein splicing; P9WHJ3; cell-free RecA intein splicing, fluorescence; inhibition, % (concentration not given with the values); 0.75% of 290,000 active; in the data active = inhibition above about 30%; inconclusive = no clear call, values can overlap the other calls
GDH-TPI counter = inhibits GDH-TPI coupling enzymes, artifact for Mtb FBA screen. GDH-TPI coupled enzyme counterscreen, NADH absorbance. 1.2% of 360,000 active. inhibition, % at 4.8 µM; in the data active = inhibition above about 30%
PrPC surface inh = inhibitors of human cell surface prion protein PrPC; AID 720596; inhibition, % at 13.8 µM; P04156; TR-FRET read-out; 0.43% of 370,000 active; in the data active = inhibition above about 24%
FBA Mtb inh = inhibits M. tuberculosis FBA enzyme. 2.3% of 360,000 active. inhibition, % at 1 µM. purified M. tuberculosis FBA, fluorescence read-out. P9WQA3; in the data active = inhibition above about 27%
BJeLR viability = kills HRASV12-expressing BJeLR cells; inhibition, % (concentration not given with the values); BJeLR (HRASV12) viability, CellTiter-Glo ATP luminescence, 48 h; 0.17% of 300,000 active; in the data active = inhibition above about 50%; inconclusive = no clear call, values can overlap the other calls
Of the large screens only hits and unclear results are named; the others gave an inactive call. An excerpt weighted towards active compounds, which were near 4.2% of everything screened.

Cc1ccc(C2c3c(n[nH]c3C(C)C)C(=O)N2c2ccccc2)cc1 (centres undefined)	none (no result: RecA splice inh, GDH-TPI counter, FBA Mtb inh, BJeLR viability)
CCN(CC)c1ccc(/C=C2\C(=O)NC(=O)N(Cc3ccco3)C2=O)cc1	GDH-TPI counter 31.4
C/C(CC(=O)Nc1ccccn1)=N\NC(=O)c1ccc(C)cc1	RecA splice inh 46.9
CC[C@H](C)[C@H](NC(=O)CNC(=O)COc1cc2c(c3oc(=O)cc(C)c13)CCC(C)(C)O2)C(=O)O	FBA Mtb inh active
COc1ccc(-c2ccc(OC)c([C@H]3[C@H]4C=CC[C@@H](C)[C@@H]4C(=O)N3Cc3ccccc3)c2)cc1OC	none
COc1ccc2nc(N(CCN(C)C)C(=O)/C=C/c3cccs3)sc2c1	GDH-TPI counter 32
Oc1ccc(/C=N\Nc2nncc(-c3ccccc3)n2)cc1	GDH-TPI counter 40
CCOc1ccc(-n2c(O)c(C=Nc3ccc(N4CCOCC4)cc3)c(=O)[nH]c2=O)cc1	GDH-TPI counter 32
Cc1c(CC(=O)O)c(=O)oc2cc3c(cc12)CCC(C)(C)O3	FBA Mtb inh active
CCC[N+](CC#CCO)(CC#Cc1ccccc1)CCC	FBA Mtb inh 145.8
COc1cc(/C=N/NC(=O)Cc2ccc(Br)cc2)cc(OC)c1O	none (no result: BJeLR viability)
Cc1cc2cc(C(c3nnnn3CC3CCCO3)N3CCCc4ccccc43)c(=O)[nH]c2cc1C (centres undefined)	GDH-TPI counter 33.9
CS(=O)(=O)c1sc2nc(-c3cccs3)cc(-c3ccccc3)c2c1N	GDH-TPI counter 31
O=S1(=O)c2c(cccc2N2CC[C@@H](O)C2)OCCCN1C1CC1	none (no result: RecA splice inh, GDH-TPI counter, FBA Mtb inh, BJeLR viability)
C[C@H](CCCCC1(C)OCCO1)CCC(=O)N(c1ccccc1)c1ccccc1	none (no result: RecA splice inh, GDH-TPI counter, FBA Mtb inh, BJeLR viability)
CC(=O)Nc1ccc2c(c1)C(=O)N(C)[C@H]1CC[C@H](CC(=O)NCc3ccc(F)cc3)O[C@@H]1CO2	none (no result: RecA splice inh, GDH-TPI counter, FBA Mtb inh, BJeLR viability)
CCn1c2ccccc2c2cc(NC(=O)c3cc4c(C)nn(-c5ccccc5)c4s3)ccc21	none (no result: RecA splice inh, GDH-TPI counter, FBA Mtb inh, BJeLR viability)
COc1ccc(C=O)cc1-c1cc(C(C)=O)c2n(c1=O)CCC2	none (no result: RecA splice inh, GDH-TPI counter, FBA Mtb inh, BJeLR viability)
O=C(CN1C(=O)S/C(=C/c2cccs2)C1=O)N1CCOCC1	GDH-TPI counter 37
Cc1ccc(/C=N\NC(=O)CN2CCN(S(=O)(=O)c3ccc(Br)cc3)CC2)s1	none (no result: RecA splice inh, GDH-TPI counter, FBA Mtb inh, BJeLR viability)
Cc1ccc(CNC(=O)OC(C)(C)C)c(/C=C/S(=O)(=O)NC2CCCC2)c1	none (no result: RecA splice inh, GDH-TPI counter, FBA Mtb inh, BJeLR viability)
CCCC1Cc2[nH]c(=O)c(C#N)cc2CO1 (centres undefined)	FBA Mtb inh 126
CC1CCN(C(=O)CSCC(=O)O)CC1	FBA Mtb inh 150
CCOC(=O)c1c(C)nc2ccc(C)cn12	none
CCCc1[nH]nc2c1C(c1ccncc1)C(C#N)=C(N)O2 (centres undefined)	RecA splice inh 32 (no result: BJeLR viability)
COc1ccc(C(=O)N[C@H](C(=O)Nc2nc3c(s2)CCCC3)C(C)C)cc1	FBA Mtb inh active
Cc1c(CC(=O)NCCCC(=O)O)c(=O)oc2cc3c(cc12)CCC(C)(C)O3	FBA Mtb inh active
COc1ccc(C=NNC(=S)Nc2ccc(F)cc2)cc1OC	GDH-TPI counter 69.3 (no result: RecA splice inh, BJeLR viability)
CC1=NN(c2ccccc2)C(=O)/C1=C/c1c(O)[nH]c(=O)[nH]c1=O	RecA splice inh 42.9
CN(C)c1ccc(C=c2c3cc([N+](=O)[O-])ccc3n3c2cc(-c2ccccc2)[n+]3C)cc1	GDH-TPI counter 41.7 (no result: RecA splice inh, BJeLR viability)
COc1ccc(/C=C(/C#N)C(=O)Nc2ccc(C)cc2C)cc1C(=O)O	GDH-TPI counter 53.7
C/C=N/NC(=O)c1cc(Br)ccc1O	none
O=C(N/C(=C\c1cccnc1)c1nc2ccccc2[nH]1)c1cccc(Br)c1	none
CC(=O)c1cc(-c2ccccc2)n(CC(=O)NCc2ccc(Cl)cc2)c1C	none (no result: RecA splice inh, GDH-TPI counter, FBA Mtb inh, BJeLR viability)
NC(=O)c1nn(-c2ccccc2)nc1NC(=O)CN1CCCC1	none
Cc1cc(=O)n2c(nc3ccccc32)s1	none (no result: RecA splice inh, BJeLR viability)
COc1ccc(/C=C(/C#N)C(=O)Nc2cccc(C)c2C)cc1C(=O)O	GDH-TPI counter 36.7
C=CCN1C(=O)[C@@H](CC(=O)N2CCCCC2)[C@]2(C(=O)OC)CCCCC=C12	none (no result: RecA splice inh, GDH-TPI counter, FBA Mtb inh, BJeLR viability)
C/C(C=NNC(=O)CSc1nnc(-c2ccc(Cl)cc2)n1-c1ccccc1)=C\c1ccccc1	none (no result: RecA splice inh, GDH-TPI counter, FBA Mtb inh, BJeLR viability)
CC(C)CCSc1cc(NCCO)c([N+](=O)[O-])c2nonc12	none
